Records with an inconclusive call do not appear. Where a call stands in place of a potency, no number is given. Unmarked numbers belong to inactive results. The source made the active and inactive calls. Calls follow the shape of the dose curve; as a rule, active = well fitted curve in the direction sought with a large enough effect in the repeat runs; inconclusive = weak or mixed curves; inactive = no such curve, though single readings can be large; an effect the other way counts as inactive or inconclusive.
Legend:
[1] = qHTS assay to identify small molecule agonists of the RXR signaling pathway - cell viability counter screen (AID 1159529);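 also: HEK 293T cells carrying an RXR-alpha UAS beta-lactamase reporter; series mostly up to about 77 µM; nearly all actives have a fitted effect of over 50% in size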
Procedure, shortened: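 Counter screen: CellTiter-Glo luminescence. Cells: RXR-alpha-UAS-bla HEK 293T. Medium: 2% charcoal-stripped FBS. Treatment: 16 h, 37 C. Reagent incubation: 30 min, RT.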

[2] = qHTS assay to identify small molecule antagonists of the retinoid acid receptor (RAR) signaling pathway - cell viability counter screen (AID 1159551); also: nearly all actives have a fitted effect of over 35% in size
Procedure, shortened: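 Viability of C3RL4 cells is quantified from ATP by luminescence after 6 h treatment at 37 C with compounds and 1 uM retinol.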

SMILES	Potency [1]	outcome [2]	activity change, negative = cytotoxicity [1]	activity change, negative = cytotoxicity [2]
NS(=O)(=O)c1cc2c(cc1C(F)(F)F)NC(Cc1ccccc1)NS2(=O)=O (stereo not drawn)	inactive	inactive		
CO[Si](OC)(OC)OC	inactive	inactive		
COC(=O)CCCC(=O)O	inactive	inactive		
Cc1nccn1CC1CCc2c(c3ccccc3n2C)C1=O (stereo not drawn)	inactive	inactive		
CC1=CCC2C(C1)C2(C)C (stereo not drawn)	inactive	inactive		
NC(=O)CCCCC1CCSS1 (stereo not drawn)	inactive	inactive		
CC(C)(C)OC(=O)N1C[C@@H](F)C[C@H]1C(=O)O	inactive	inactive		
CC/C=C\CCCCO	inactive	inactive		
N[C@@H](CS)C(=O)O	inactive	inactive		
CC1CCN(CCCC(=O)c2ccc(F)cc2)CC1	inactive	inactive		
C=C[Si](OC)(OC)OC	inactive	inactive		
CCC(C(=O)NC(N)=O)c1ccccc1 (stereo not drawn)	inactive	inactive		
C=C(C)[C@@H]1CCC2=CC(=O)C[C@@H](C)[C@]2(C)C1	inactive	inactive		
C=CC(=O)N1CCOCC1	inactive	inactive		
NCCN1CCNC1=O	inactive	inactive		
CC(C)COC(=O)c1ccccc1O	inactive	inactive		
CCN(CC)S(=O)(=O)c1ccc(C(=O)O)cc1	inactive	inactive		
Nc1cc(N)cc(C(=O)O)c1	inactive	inactive		
C[N+](C)(C)CC[N+]1(C)Cc2c(Cl)c(Cl)c(Cl)c(Cl)c2C1	inactive	inactive		
N#CCN(CC#N)CCN(CC#N)CC#N	inactive	inactive		
Cn1cnc2c(=O)[nH]c(N)nc21	inactive	inactive		
CN(C)CCOC(c1ccc(Cl)cc1)c1ccccn1 (stereo not drawn)	inactive	inactive		
CC(=O)c1ccc(C)cc1	inactive	inactive		

SMILES	Potency [1]	outcome [2]	activity change, negative = cytotoxicity [1]	activity change, negative = cytotoxicity [2]
CC(=O)O[C@H](CC(=O)[O-])C[N+](C)(C)C	inactive	inactive		
CCCCOCC(C)OCC(C)O (stereo not drawn)	inactive	inactive		
NCCNC(=O)c1ccc(Cl)cn1	inactive	inactive		
[O-][N+](=Nc1ccccc1)c1ccccc1	inactive	inactive		
CC1(C)SC(C)(C)SC(C)(C)S1	inactive	inactive		
Cc1cc(C)c(NC(=O)CN(CC(=O)O)CC(=O)O)c(C)c1Br	inactive	inactive		
C1CCCCCCCCCCC1			1.49% [at 15.8 µM]	-2.08% [at 19 µM]
C=C(C)C(=O)NCCCN(C)C	inactive	inactive		
CC(C)=CC(=O)O	inactive	inactive		
CCCCCCCCCCCCCCCCCCOCC(O)CO (stereo not drawn)	inactive	inactive		
CC1=CC(C)C(C=O)C(C)C1 (stereo not drawn)	inactive	inactive		
c1ccc2cnncc2c1	inactive	inactive		
CC(C)=CCC/C(C)=C/C(=O)O	inactive	inactive		
CC(C)CCCC(C)NCCC(C)C (stereo not drawn)	inactive	inactive		
Nc1ncnc2c1ncn2Cc1c(F)cccc1Cl	inactive	inactive		
NS(=O)(=O)c1cc2c(cc1Cl)NC(CSCc1ccccc1)=NS2(=O)=O	inactive	inactive		
CC(C)(C)CC(C)(C)N	inactive	inactive		
C[C@H](O)C(=O)Nc1c(I)c(C(=O)NC(CO)CO)c(I)c(C(=O)NC(CO)CO)c1I	inactive	inactive		
CC(C=O)Cc1ccc(C(C)C)cc1 (stereo not drawn)	inactive	inactive		
CCN1CCCC(OC(=O)C(c2ccccc2)c2ccccc2)C1 (stereo not drawn)	inactive	inactive		
Nc1nc(F)nc2c1ncn2[C@@H]1O[C@H](CO)[C@@H](O)[C@@H]1O	inactive	inactive		
COc1cccc(OC)c1	inactive	inactive		
CCn1c(=O)c2c(nc(/C=C/c3ccc(OC)c(OC)c3)n2C)n(CC)c1=O	inactive	inactive		

SMILES	Potency [1]	outcome [2]	activity change, negative = cytotoxicity [1]	activity change, negative = cytotoxicity [2]
COc1cc(C)cc(O)c1	inactive	inactive		
Cc1cc(C)cc(OCC2CNC(=O)O2)c1 (stereo not drawn)	inactive	inactive		
C#CC(O)CCCCC (stereo not drawn)	inactive	inactive		
CC(C)CCOC(=O)CC(C)C	inactive	inactive		
Cc1c(F)cc2c(=O)c(C(=O)O)cn3c2c1CCC3C (stereo not drawn)	inactive	inactive		
NS(=O)(=O)c1cc(C2(O)NC(=O)c3ccccc32)ccc1Cl (stereo not drawn)	inactive	inactive		
OC/C=C/c1ccccc1	inactive	inactive		
CC(=O)N[C@@H](CCC(N)=O)C(=O)O	inactive	inactive		
Cc1ccc(Nc2ccc(O)c3c2C(=O)c2ccccc2C3=O)cc1	inactive	inactive		
O=C(O)c1ccc[n+]([O-])c1	inactive	inactive		
CC1(C)OC(=O)Nc2ccc(Br)cc21	inactive	inactive		
CCCOCC(C)OCC(C)O (stereo not drawn)	inactive	inactive		
C/C=C1\C(=O)C[C@H]2[C@@H]3CCC4=CC(=O)CC[C@]4(C)[C@H]3CC[C@]12C	inactive	inactive		
C=C(C)C(=O)OCCCCCCCCCCCCCCCCCC			15.1% [at 15.8 µM]	-0.339% [at 19 µM]
CCOC(=O)[C@H](CCc1ccccc1)N[C@@H](C)C(=O)N1CCC[C@H]1C(=O)O	inactive	inactive		
CCCc1ccc(N)cc1	inactive	inactive		
CCCCCCCCCCCCCCCCCC(=O)OCCCCCCCCCCCCCC(C)C	inactive	inactive		
COCc1ccc(COC)cc1	inactive	inactive		
CN(C)CCn1nnnc1SCC1=C(C(=O)O)N2C(=O)[C@@H](NC(=O)Cc3csc(N)n3)[C@H]2SC1	inactive	inactive		
C=CCOc1nc(OCC=C)nc(OCC=C)n1	inactive	inactive		
O=C1C(CCS(=O)c2ccccc2)C(=O)N(c2ccccc2)N1c1ccccc1 (stereo not drawn)	inactive	inactive		
CCN1CCN(c2cc3c(cc2F)c(=O)c(C(=O)O)cn3C2CC2)CC1	inactive	inactive		
O=C(O)c1ccccc1S	inactive	inactive		
